# Sampled rows, rich in hits. Any-hit rate of the full collection: about 2.8%.
# Giardia killer: kills Giardia lamblia; activity change, % at 7.66 µM, hits read low; actives 0.15% (n = 340,000); Giardia lamblia trophozoite viability; in the data active means activity change below about -80%; inconclusive means between about -30% and that limit;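 further: parasites exposed to compound for two days anaerobically before the ATP read; on the % scale 0 is the no-effect control and ±100 the full control effect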
#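 Trophozoites 100 cells/well + cpd; 48 hrs, 37 deg C, anaerobic. ATPLite 1-Step added, 15-30 min RT, luminescence read (ATP-based viability).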
# B2AR arrestin: recruits beta-arrestin to the human beta2-adrenergic receptor; beta-arrestin recruitment to beta2AR, cell-based reporter; Potency, µM (titrated, usually from 46.1 µM), for inactives: at the highest dose activation, usual class: activators; actives 0.02% (n = 330,000); AID 492947; active means well fitted activation curve with a large enough effect; inconclusive means small, poorly fitted or top-dose-only effect;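 further: potency means the concentration at half of the fitted maximal effect; 0% = DMSO controls and full agonism = EC100 isoproterenol or metaproterenol; nearly all actives have a fitted effect of over 65% in size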
# D3 ag: agonists of human D3 dopamine receptor; max activation, %; P35462; AID 652048; D3R DiscoveRx beta-arrestin cells, luminescence, 90 min; actives 0.58% (n = 410,000); in the data active means max activation above about 30%; further: 0% is about no effect
# Target sequence (P35462 whole entry, looked up): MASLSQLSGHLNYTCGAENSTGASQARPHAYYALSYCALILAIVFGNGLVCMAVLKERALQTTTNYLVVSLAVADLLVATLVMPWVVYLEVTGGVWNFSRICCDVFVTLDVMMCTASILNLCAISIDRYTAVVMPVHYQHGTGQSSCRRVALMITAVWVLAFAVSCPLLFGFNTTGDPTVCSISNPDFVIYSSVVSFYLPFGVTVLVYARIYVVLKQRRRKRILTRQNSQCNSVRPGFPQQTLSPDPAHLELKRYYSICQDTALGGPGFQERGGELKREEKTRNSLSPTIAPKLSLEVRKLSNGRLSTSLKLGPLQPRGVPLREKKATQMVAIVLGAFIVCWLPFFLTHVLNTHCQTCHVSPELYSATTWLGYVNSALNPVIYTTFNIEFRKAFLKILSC
#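 Agonist-mode cell screen: cells plated at 1500/well and incubated overnight at 37 °C, then exposed to library compounds for 90 min at 37 °C. Detection reagent was added for 30–60 min at room temperature, and luminescence was read.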
# DRD3 antagonist: blocks the human D3 dopamine receptor. actives 2.5% (n = 360,000). P35462. AID 652054. D3R cells, DiscoveRx beta-arrestin luminescence, antagonist mode; stronger effect = lower value. max response, negative = inhibition, %; in the data active means max response below about -50%; inconclusive means no clear call, values can overlap the other calls; further: on the % scale 0 is the no-effect control and ±100 the full control effect
#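 Cells plated overnight at 1500 cells/well, then exposed to library compounds with dopamine controls for 90 minutes at 37 degrees C. DiscoveRx reagent added for 30–60 minutes at room temperature; luminescence read, quantitative HTS format.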
# Active calls of the source: *; ? = inconclusive; · = no result shown.
SMILES,Giardia killer,B2AR arrestin,D3 ag,DRD3 antagonist
O=C(Cn1nnc(-c2ccccc2-n2cnnn2)n1)NCc1ccccc1,-19,0%,-3,-109*
CSc1nc(NCc2ccccc2)c2c3c(sc2n1)CN(C)CC3,4,0%,0,-76*
CC(=O)OCC(=O)Nc1cc(C#N)cc(NC(=O)COC(C)=O)c1Cl,·,·,7,·
CCOc1cccc2sc(N(Cc3cccnc3)C(=O)c3ccco3)nc12,·,·,-12,·
COc1ccc(/C=N/NC(=O)CCn2c3ccccc3c3ccccc32)cc1OC,19,-1%,-2,0
CCOc1ccc(S(=O)(=O)N(CC(=O)NC2CCCC2)c2ccc(F)cc2)cc1,34,·,8,-52*
CC(=O)NC(c1cc(Cl)c2cccnc2c1O)C(C)C (stereo unspecified),5,-1%,·,·
CCCC(=O)N1CCN(c2ccc(NC(=O)c3cc4ccccc4o3)cc2Cl)CC1,2,0%,35*,-4
O=C(CN1CCC(N2CCCCC2)CC1)N1CCCc2ccccc21,16,0%,-7,-76*
O=C(O)c1ccnc2c(O)cccc12,·,0%,·,·
O=C(COc1cccnc1[N+](=O)[O-])Nc1ncc(Cl)cc1Cl,-80*,0%,3,-12
O=C(CSc1n[nH]c(-c2cccs2)n1)N1CCN(S(=O)(=O)c2ccc3ccccc3c2)CC1,10,0%,-2,-70*
COc1ccc(-c2c(C3C4C=CCCC4(C)C(=O)N3Cc3ccccc3)ccc3ccccc23)cc1 (stereo unspecified),0,·,·,·
CC(C)C[C@@H](NC(=O)[C@@H](O)[C@H](N)Cc1ccccc1)C(=O)O,·,·,0,·
O=C(/C=C/c1ccc([N+](=O)[O-])cc1)c1ccccc(=O)c1O,4,·,-22,-107*
O=C(NCCCN1CCCC1=O)c1cccc(N2CCCC2=O)c1,-3,0%,-5,-1
COc1cc(/C=N/NC(=O)CCn2c3ccccc3c3ccccc32)cc(OC)c1OC,2,0%,42*,71
O=[N+]([O-])c1ccc2ncnc(N3CCN(Cc4ccc5c(c4)OCO5)CC3)c2c1,13,0%,43*,-17
CC(Oc1cc2oc(=O)cc(-c3ccccc3)c2cc1Cl)C(=O)NCC1CCC(C(=O)O)CC1 (stereo unspecified),-5,-1%,3,24
O=C(NCCC1=CCCCC1)C1CCN(C(=O)c2ccc(Cl)cc2)CC1,1,-1%,7,-131*
O=C(NCCc1ccccc1)c1ccc2c(c1)OCCCO2,-89*,-1%,1,2
COc1ccccc1NC(=O)c1sc2nc(C)c(C(=O)Nc3ccc(C)cc3C)c(-c3cccs3)c2c1N,·,·,7,·
CCOC(=O)C1=C(N)N2C(=O)CSC2=C(C(=O)OC)C1,-1,0%,5,19
O=C(Nc1ccccc1Sc1ccccc1)c1cnn2c1NC(=C1CC1)C=C2C(F)(F)F,8,·,·,·
COc1ccc(CCC(=O)N2c3ccccc3N=C(c3ccc(C(F)(F)F)cc3)C2C(=O)NC(C)C)cc1 (stereo unspecified),·,·,86*,0
COc1cccc(CN2CCN(c3ncccn3)CC2)c1OC,-3,0%,11,-1
O=C(Nc1sc2c(c1C(=O)O)CCCCC2)c1ccccc1,-21,-1%,-14,-19
CCCCCn1c(=O)[nH]c2cc(C(=O)Nc3ccc(OC)c(OC)c3)ccc2c1=O,·,·,3,·
COc1cc(OC)c(NC(=O)c2c3c(nc4ccccc24)C(=O)N(C2CCCCC2)C3)cc1Cl,·,·,-18,·
COCCN(CCOC)S(=O)(=O)c1ccc(C(=O)Nc2nnc(C3CC3)o2)cc1,4,-1%,-14,-53*

# High-throughput results (PubChem BioAssay)
